About 7,900 targets were measured; listed, in parts, are those with a hit and a random draw of the rest. About 0.6% of all pairs of compound and target were hits.
compound: CN(C)CC(=O)Nc1ccc2[nH]c(=O)c3ccccc3c2c1; experiment: log2 fold change, soluble protein after heating vs DMSO (PISA); higher = thermal stabilisation; K562 cells, 10 uM, 30 min; active = over 0.2 and 3.5 SD of the protein, either way, in both replicates (recomputed)
Procedure, shortened: (§1)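 K562 cells at 2×10^6 cells/mL were exposed to 10 μM compound for 30 min, then aliquots were heated for 3 min across 48°C-58°C, pooled, and extracted in PBS containing 0.5% NP-40 at 4°C. The supernatant after 21,000xg for 90 min was taken as soluble protein and measured by TMTpro 16plex LC-MS/MS with channel sums equalised. Thermal stability is reported relative to control samples, with values from duplicates. Fold changes are given on a log2 scale.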

Chain of UniProt Q14157 (Q14157 whole entry, looked up): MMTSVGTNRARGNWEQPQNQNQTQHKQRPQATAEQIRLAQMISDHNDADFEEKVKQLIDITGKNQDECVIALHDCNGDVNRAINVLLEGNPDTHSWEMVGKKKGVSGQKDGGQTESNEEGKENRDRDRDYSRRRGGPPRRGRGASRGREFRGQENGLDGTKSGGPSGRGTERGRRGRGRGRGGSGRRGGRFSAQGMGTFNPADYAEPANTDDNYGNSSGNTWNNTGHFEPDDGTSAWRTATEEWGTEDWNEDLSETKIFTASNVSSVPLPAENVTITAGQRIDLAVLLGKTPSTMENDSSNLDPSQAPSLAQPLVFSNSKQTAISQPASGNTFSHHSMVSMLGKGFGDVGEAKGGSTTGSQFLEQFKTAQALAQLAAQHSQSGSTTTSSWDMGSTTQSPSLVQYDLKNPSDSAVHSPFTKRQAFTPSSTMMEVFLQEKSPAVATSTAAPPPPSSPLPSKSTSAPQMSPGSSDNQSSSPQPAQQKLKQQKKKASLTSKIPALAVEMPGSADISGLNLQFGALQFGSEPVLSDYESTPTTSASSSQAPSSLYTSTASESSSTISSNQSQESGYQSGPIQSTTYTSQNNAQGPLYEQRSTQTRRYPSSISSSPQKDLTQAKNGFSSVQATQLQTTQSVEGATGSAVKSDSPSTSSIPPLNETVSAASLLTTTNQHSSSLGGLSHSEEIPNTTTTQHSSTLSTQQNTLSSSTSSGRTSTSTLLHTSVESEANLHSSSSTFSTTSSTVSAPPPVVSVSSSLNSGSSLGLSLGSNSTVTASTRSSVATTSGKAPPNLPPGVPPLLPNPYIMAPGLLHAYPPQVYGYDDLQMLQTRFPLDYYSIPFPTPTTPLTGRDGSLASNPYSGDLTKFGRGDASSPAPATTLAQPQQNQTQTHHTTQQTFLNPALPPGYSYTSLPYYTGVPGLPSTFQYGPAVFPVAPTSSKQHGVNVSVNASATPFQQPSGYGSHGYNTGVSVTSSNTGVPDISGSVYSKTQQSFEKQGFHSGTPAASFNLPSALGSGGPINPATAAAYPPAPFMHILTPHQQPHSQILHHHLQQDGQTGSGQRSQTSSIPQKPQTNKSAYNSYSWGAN
Chain of UniProt P22314 (P22314 whole entry, looked up): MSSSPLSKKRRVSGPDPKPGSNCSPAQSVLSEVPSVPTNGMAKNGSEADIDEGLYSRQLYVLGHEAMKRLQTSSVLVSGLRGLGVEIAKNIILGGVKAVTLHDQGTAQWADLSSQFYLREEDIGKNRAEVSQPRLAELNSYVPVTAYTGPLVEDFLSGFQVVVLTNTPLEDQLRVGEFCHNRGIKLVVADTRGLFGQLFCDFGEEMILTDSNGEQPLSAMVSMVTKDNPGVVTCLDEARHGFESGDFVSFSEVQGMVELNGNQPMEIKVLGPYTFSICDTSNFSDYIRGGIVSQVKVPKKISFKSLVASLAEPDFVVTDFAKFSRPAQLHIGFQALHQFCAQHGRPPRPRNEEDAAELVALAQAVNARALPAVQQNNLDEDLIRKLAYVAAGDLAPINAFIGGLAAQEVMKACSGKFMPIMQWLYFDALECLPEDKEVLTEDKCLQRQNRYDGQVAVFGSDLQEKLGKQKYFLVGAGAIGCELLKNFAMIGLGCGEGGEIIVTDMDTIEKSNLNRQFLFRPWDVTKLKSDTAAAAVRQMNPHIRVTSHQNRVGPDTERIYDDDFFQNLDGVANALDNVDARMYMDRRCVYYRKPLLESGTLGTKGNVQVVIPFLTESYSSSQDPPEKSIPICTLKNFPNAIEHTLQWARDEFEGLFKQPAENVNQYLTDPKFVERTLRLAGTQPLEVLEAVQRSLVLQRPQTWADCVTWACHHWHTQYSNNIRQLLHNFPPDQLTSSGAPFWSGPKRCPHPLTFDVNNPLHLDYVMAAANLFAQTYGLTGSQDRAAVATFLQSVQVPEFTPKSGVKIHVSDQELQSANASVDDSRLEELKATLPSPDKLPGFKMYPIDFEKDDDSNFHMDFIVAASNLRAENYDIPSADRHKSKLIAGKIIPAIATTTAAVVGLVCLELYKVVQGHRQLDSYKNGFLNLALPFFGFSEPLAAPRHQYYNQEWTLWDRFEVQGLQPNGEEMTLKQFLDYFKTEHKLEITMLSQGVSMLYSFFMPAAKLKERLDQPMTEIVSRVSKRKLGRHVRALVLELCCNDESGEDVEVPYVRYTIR
Chain of UniProt Q8N4H5 (Q8N4H5 whole entry, looked up): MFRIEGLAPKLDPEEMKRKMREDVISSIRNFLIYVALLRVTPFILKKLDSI
Chain of UniProt Q9HAV4 (Q9HAV4 whole entry, looked up): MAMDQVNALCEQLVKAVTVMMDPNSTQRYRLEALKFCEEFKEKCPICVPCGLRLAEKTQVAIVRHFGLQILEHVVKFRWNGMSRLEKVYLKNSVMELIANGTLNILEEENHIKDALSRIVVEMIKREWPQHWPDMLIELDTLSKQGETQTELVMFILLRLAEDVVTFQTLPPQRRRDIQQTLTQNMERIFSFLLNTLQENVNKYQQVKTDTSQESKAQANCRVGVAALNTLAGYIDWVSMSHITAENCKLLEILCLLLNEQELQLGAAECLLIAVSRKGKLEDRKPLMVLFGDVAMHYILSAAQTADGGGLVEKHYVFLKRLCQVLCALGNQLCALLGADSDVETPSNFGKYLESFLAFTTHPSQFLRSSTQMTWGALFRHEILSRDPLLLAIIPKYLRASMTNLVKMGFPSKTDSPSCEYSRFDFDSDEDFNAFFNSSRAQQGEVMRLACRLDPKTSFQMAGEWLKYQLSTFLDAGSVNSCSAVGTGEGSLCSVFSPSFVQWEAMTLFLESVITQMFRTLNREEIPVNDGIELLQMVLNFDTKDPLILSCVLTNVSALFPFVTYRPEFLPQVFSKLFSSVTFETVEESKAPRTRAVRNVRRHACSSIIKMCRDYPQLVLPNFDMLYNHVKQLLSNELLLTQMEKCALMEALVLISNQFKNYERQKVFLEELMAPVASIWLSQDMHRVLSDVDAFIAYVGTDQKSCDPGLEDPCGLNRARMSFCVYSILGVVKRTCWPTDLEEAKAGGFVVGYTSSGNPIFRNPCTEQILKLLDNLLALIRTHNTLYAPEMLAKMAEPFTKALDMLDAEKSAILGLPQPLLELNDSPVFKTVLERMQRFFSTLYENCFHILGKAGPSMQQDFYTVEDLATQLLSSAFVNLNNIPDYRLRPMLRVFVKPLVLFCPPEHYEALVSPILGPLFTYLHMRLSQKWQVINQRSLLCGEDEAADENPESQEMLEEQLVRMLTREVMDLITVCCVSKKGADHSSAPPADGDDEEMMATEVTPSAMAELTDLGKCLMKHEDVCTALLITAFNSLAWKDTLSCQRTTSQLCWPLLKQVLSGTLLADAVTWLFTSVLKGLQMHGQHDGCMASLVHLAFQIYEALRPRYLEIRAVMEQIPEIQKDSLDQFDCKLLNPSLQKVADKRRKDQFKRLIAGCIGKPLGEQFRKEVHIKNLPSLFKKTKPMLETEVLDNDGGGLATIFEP
Chain of UniProt Q13263 (Q13263 whole entry, looked up): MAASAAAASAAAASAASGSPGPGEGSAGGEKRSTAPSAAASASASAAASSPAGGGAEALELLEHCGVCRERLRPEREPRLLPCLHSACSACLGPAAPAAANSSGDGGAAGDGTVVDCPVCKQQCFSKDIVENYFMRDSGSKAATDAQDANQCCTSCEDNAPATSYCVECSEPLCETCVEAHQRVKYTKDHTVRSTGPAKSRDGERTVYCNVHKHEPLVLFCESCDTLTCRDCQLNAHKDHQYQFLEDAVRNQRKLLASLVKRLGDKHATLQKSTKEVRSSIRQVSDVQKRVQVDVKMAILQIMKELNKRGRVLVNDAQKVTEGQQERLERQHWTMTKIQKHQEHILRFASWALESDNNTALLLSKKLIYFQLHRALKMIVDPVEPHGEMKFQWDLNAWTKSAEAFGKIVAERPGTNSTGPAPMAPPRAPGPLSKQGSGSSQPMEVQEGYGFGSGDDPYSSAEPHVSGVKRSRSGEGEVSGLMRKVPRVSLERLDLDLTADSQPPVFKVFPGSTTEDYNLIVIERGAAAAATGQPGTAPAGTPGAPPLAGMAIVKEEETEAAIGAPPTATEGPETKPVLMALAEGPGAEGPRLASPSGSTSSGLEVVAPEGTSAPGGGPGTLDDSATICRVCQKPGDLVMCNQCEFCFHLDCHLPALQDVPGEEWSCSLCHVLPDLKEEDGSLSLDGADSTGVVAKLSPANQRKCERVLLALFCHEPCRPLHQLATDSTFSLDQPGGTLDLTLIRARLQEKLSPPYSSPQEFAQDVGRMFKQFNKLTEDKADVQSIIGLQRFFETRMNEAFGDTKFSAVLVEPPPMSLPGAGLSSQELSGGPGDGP
Chain of UniProt Q9NQH7 (Q9NQH7 whole entry, looked up): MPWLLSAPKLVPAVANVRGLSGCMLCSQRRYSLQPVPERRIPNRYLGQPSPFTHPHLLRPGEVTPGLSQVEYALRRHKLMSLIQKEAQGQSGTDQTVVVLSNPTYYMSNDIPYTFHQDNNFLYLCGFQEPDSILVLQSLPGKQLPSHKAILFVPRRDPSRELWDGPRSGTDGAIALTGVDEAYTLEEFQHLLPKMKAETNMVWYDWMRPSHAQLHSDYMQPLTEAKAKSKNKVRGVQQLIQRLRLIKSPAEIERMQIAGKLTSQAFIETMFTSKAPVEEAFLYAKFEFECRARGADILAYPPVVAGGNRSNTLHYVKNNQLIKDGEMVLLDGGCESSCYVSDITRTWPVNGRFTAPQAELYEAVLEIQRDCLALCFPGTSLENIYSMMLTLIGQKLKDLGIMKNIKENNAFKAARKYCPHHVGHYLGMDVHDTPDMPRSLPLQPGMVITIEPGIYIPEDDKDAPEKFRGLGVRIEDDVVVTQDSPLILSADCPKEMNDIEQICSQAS
Chain of UniProt O00258 (O00258 whole entry, looked up): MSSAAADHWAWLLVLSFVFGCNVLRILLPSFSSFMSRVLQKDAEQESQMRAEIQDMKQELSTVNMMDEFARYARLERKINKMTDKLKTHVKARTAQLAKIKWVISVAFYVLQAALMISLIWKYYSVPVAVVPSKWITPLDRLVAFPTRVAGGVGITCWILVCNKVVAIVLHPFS
Chain of UniProt Q9UDW1 (Q9UDW1 whole entry, looked up): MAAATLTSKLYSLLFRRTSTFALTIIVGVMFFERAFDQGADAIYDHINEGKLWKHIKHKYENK

log2 fold change, inactive:
WDHD1 (UniProt O75717) 0.051
TOMM5 isoform 2 (UniProt Q8N4H5) -0.046
WDR41 (UniProt Q9HAD4) 0.012
XPO5 (UniProt Q9HAV4) 0.018
VARS2, A0A0G2JL52 0.007
WNK1 isoform 7 (UniProt Q9H4A3) 0.005
TRIM28 (UniProt Q13263) 0.047
WRB (UniProt O00258) -0.024
UBR2 (UniProt Q8IWV8) -0.076
UBE2S (UniProt Q16763) 0.048
VPS13B (UniProt Q7Z7G8) -0.028
TRMT10C (UniProt Q7L0Y3) 0.018
XPNPEP3 (UniProt Q9NQH7) -0.004
TMEM189-UBE2V1 (UniProt I3L0A0) 0
USP15 (UniProt Q9Y4E8) 0.031
VWA8 (UniProt A3KMH1) 0.056
TUBAL3 (UniProt A6NHL2) -0.061
XPO1 (UniProt O14980) 0.058
U2AF2 (UniProt P26368) 0.002
WDR47 (UniProt O94967) -0.012
U2AF1 isoform 2 (UniProt Q01081) 0.071
XPNPEP1 isoform 3 (UniProt Q9NQW7) 0.051
UBA1 (UniProt P22314) 0.115
WDR4 (UniProt P57081) 0.022
VPS35L (UniProt Q7Z3J2) 0.005
UBA6 0.033
UQCR10 (UniProt Q9UDW1) 0.008
TRAPPC11 (UniProt Q7Z392) 0.032
TXN2 (UniProt Q99757) -0.096
UBAP2L isoform 1 (UniProt Q14157) -0.004
TMEM208 (UniProt Q9BTX3) 0.274
UBAP2L isoform 5 (UniProt Q14157) -0.035
TXNIP (UniProt Q9H3M7) -0.026
VRK2 (UniProt Q86Y07) -0.009
WDR61 (UniProt Q9GZS3) -0.011
USP48 isoform 8 (UniProt Q86UV5) 0.195

compound: CN(CCOC1=CC=C(C=C1)C[C@H]2C(=O)NC(=O)S2)C3=CC=CC=N3 (racemic) [rosiglitazone]; experiment: as above
Procedure, shortened: as §1

log2 fold change, inactive:
WDHD1 (UniProt O75717) 0.072
TOMM5 isoform 2 (UniProt Q8N4H5) -0.017
WDR41 (UniProt Q9HAD4) 0.007
XPO5 (UniProt Q9HAV4) 0.035
VARS2, A0A0G2JL52 0.03
WNK1 isoform 7 (UniProt Q9H4A3) 0.015
TRIM28 (UniProt Q13263) 0.029
WRB (UniProt O00258) -0.025
UBR2 (UniProt Q8IWV8) 0.063
UBE2S (UniProt Q16763) -0.004
VPS13B (UniProt Q7Z7G8) 0.011
TRMT10C (UniProt Q7L0Y3) 0.021
XPNPEP3 (UniProt Q9NQH7) -0.002
TMEM189-UBE2V1 (UniProt I3L0A0) 0.04
USP15 (UniProt Q9Y4E8) 0.058
VWA8 (UniProt A3KMH1) 0.024
TUBAL3 (UniProt A6NHL2) 0.139
XPO1 (UniProt O14980) 0.077
U2AF2 (UniProt P26368) 0.003
WDR47 (UniProt O94967) -0.003
U2AF1 isoform 2 (UniProt Q01081) -0.007
XPNPEP1 isoform 3 (UniProt Q9NQW7) 0.028
UBA1 (UniProt P22314) 0.132
WDR4 (UniProt P57081) 0.177
VPS35L (UniProt Q7Z3J2) 0.072
UBA6 0.016
UQCR10 (UniProt Q9UDW1) 0.017
TRAPPC11 (UniProt Q7Z392) -0.027
TXN2 (UniProt Q99757) -0.027
UBAP2L isoform 1 (UniProt Q14157) 0.001
TMEM208 (UniProt Q9BTX3) 0.081
UBAP2L isoform 5 (UniProt Q14157) -0.007
TXNIP (UniProt Q9H3M7) 0.036
VRK2 (UniProt Q86Y07) 0.019
WDR61 (UniProt Q9GZS3) 0.095
USP48 isoform 8 (UniProt Q86UV5) 0.064
